In PMC4336329 (PLoS ONE, 2015):
About 2,200 (0.71%) of roughly 310,000 compounds showed an effect of 50% or more. The effect is printed as a negative number. Many of the other results were omitted from the sample, so strong results are more common in it than they were.

The compounds below were run against human ether-à-go-go-related gene (hERG) potassium channel (human, UniProt Q12809) (assay: primary screen, population patch clamp on CHO cells stably expressing hERG; higher = less effect of the substance).
Sequence of human ether-à-go-go-related gene (hERG) potassium channel (Q12809 whole entry, looked up): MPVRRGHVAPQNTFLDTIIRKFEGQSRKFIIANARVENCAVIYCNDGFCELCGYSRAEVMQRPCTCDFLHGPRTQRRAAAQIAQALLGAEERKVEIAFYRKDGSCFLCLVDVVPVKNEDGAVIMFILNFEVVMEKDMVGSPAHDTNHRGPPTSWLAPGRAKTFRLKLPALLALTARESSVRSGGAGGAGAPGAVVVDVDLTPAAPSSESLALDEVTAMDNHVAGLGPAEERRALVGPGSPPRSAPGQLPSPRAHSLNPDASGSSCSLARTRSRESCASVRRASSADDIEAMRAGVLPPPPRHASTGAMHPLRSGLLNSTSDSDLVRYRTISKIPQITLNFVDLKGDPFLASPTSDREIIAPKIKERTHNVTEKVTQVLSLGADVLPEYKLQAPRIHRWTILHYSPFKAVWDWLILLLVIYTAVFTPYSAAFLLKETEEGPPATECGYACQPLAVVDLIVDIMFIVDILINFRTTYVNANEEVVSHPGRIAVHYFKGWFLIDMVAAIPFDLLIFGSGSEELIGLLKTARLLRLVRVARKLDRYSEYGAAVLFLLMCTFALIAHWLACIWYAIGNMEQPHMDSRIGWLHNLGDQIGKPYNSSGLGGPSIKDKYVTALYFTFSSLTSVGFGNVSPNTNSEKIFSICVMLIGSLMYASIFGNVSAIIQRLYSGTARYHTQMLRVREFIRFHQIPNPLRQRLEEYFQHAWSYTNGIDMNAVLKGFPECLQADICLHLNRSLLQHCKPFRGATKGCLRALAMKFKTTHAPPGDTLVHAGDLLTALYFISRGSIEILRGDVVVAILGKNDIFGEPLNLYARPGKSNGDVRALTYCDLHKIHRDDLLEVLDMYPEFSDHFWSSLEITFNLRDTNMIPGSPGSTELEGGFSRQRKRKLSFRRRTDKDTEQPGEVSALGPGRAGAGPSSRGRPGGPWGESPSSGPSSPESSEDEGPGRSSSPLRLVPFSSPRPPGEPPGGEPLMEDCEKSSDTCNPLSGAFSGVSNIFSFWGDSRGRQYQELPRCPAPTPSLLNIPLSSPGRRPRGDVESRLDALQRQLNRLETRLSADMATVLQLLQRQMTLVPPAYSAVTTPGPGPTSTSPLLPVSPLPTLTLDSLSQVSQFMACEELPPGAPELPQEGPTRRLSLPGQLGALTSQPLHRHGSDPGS
For `COCCCn1c(=S)[nH]c2c(sc3ccccc32)c1=O`, the “hERG current change (%, negative = inhibition) at 1uM” value was 14.1%.
`COc1ccc(CN2CCN(Cc3ccccc3C(F)(F)F)CC2)c(OC)c1.O=C(O)C(=O)O` was tested, and the “hERG current change (%, negative = inhibition) at 1uM” value was -39.5%.
With `CCCOc1ccc(N2CC(C(=O)Nc3ccccc3C(=O)NCc3ccco3)CC2=O)cc1` (centres unmarked) the “hERG current change (%, negative = inhibition) at 1uM” value was -29.5%.
`Cc1ccc(NC(=O)C(c2ccccc2)N2CCN(CC(=O)N3CCOCC3)CC2)cc1` (centres unmarked) was tested, and the “hERG current change (%, negative = inhibition) at 1uM” value was -8.48%.
For `O=c1nc(-c2ccccc2)n(-c2ccccc2)c2ncccc12`, the “hERG current change (%, negative = inhibition) at 1uM” value was 10.8%.
In the case of `CCCCCCCCCCOC(=O)Cn1c(COc2cccc(OC)c2)[n+](C)c2ccccc21.[Cl-]`, the “hERG current change (%, negative = inhibition) at 1uM” value is reported as -37.3%.
`Cc1cccc(OCC(O)Cn2c(=N)n(CCN3CCOCC3)c3ccccc32)c1.Cl` (centres unmarked) was tested, and the “hERG current change (%, negative = inhibition) at 1uM” value was -8.29%.
`CCc1nc2c(nnn2Cc2ccc(F)cc2)c(=O)[nH]1` was tested, and the “hERG current change (%, negative = inhibition) at 1uM” value was 1.79%.
For `OC(CNCCNc1ncccc1C(F)(F)F)COc1ccc(F)cc1` (centres unmarked), the “hERG current change (%, negative = inhibition) at 1uM” value was -25.6%.
`C/C(=N\N1CCN(c2ccc(Cl)cc2)CC1)c1cccs1` was tested, and the “hERG current change (%, negative = inhibition) at 1uM” value was 4.52%.
In the case of `Cc1ccnc(SCc2ccc([N+](=O)[O-])cc2)n1`, the “hERG current change (%, negative = inhibition) at 1uM” value is reported as -1.04%.
`N=c1c2c(-c3ccccc3)c(-c3ccccc3)n(Cc3ccco3)c2ncn1CCO` was tested, and the “hERG current change (%, negative = inhibition) at 1uM” value was -52.2%.
`COc1ccc(C(F)(F)F)cc1NC(=O)c1nc2nc(C)cc(C(F)F)n2n1` was tested, and the “hERG current change (%, negative = inhibition) at 1uM” value was 17.2%.
With `O=C(CCC1CCN(C(=O)c2ccccc2Cl)CC1)NCc1ccc(F)cc1` the “hERG current change (%, negative = inhibition) at 1uM” value was 4.08%.
For `COc1ccc(C(=O)NC2CC2)cc1OC1CCN(Cc2cc(C)c(C)cc2C)CC1`, the “hERG current change (%, negative = inhibition) at 1uM” value was -74.1%.
With `O=C1/C(=C2\C(=O)N(Cc3ccc(F)cc3)c3ccccc32)SC(=S)N1CCS(=O)(=O)O` the “hERG current change (%, negative = inhibition) at 1uM” value was 10.6%.
With `OCC1(Cc2ccccc2)CCN(C2CCN(c3ccccc3F)CC2)CC1` the “hERG current change (%, negative = inhibition) at 1uM” value was -38.5%.
`O=C(CSc1nc(Cc2ccccc2)nc2ccccc12)Nc1nc2c(s1)CCCC2` was tested, and the “hERG current change (%, negative = inhibition) at 1uM” value was 15.9%.
`Cc1cccc(-c2ncc(CN3CCN(C4CCCC4)C(CCO)C3)cn2)c1` (centres unmarked) was tested, and the “hERG current change (%, negative = inhibition) at 1uM” value was -15.1%.
`CCC(C)C1C(C#N)=C(N)Oc2n[nH]c(C)c21` (centres unmarked) was tested, and the “hERG current change (%, negative = inhibition) at 1uM” value was 14.1%.
For `CC1(C)CC(=O)CC2(C1)NCC(c1ccccc1Cl)c1c2[nH]c2ccccc12.Cl` (centres unmarked), the “hERG current change (%, negative = inhibition) at 1uM” value was -3.21%.
With `CN(CCc1ccccn1)Cc1ccc(Cl)cc1Cl` the “hERG current change (%, negative = inhibition) at 1uM” value was -54.1%.
For `CCOc1ccc(C(=S)N2CCCC2)cc1`, the “hERG current change (%, negative = inhibition) at 1uM” value was 5.79%.
`CC(=O)N1CCN(C2=NC(=O)C(=C3CCCCC3)S2)CC1` was tested, and the “hERG current change (%, negative = inhibition) at 1uM” value was -2.21%.
With `O=C1C=C(N2CCCCC2)C2(CCCCC2)O1` the “hERG current change (%, negative = inhibition) at 1uM” value was 10.8%.
`Cc1cccn2c(=O)c3cc(C(=O)NC4CCCCC4)c(=N)n(Cc4ccc(F)cc4)c3nc12` was tested, and the “hERG current change (%, negative = inhibition) at 1uM” value was -16%.
With `CCOC(=O)N1CCN(C(=O)c2cc(-c3ccc(F)cc3)[nH]c2C)CC1` the “hERG current change (%, negative = inhibition) at 1uM” value was -54.1%.
With `c1ccc(Cc2noc(CN3CCCN(C4Cc5ccccc5C4)CC3)n2)cc1` the “hERG current change (%, negative = inhibition) at 1uM” value was -66%.
In the case of `Cc1cccnc1-n1c(C)nc2ccccc2c1=O`, the “hERG current change (%, negative = inhibition) at 1uM” value is reported as 7.55%.
With `O=C(c1cccc(S(=O)(=O)N2CCOCC2)c1)N(Cc1ccc(F)cc1)Cc1ccco1` the “hERG current change (%, negative = inhibition) at 1uM” value was -55.2%.
`O=C(N/C(=C/c1cn(-c2ccccc2)nc1-c1ccccc1)C(=O)N1CCOCC1)c1ccc(Cl)cc1Cl` was tested, and the “hERG current change (%, negative = inhibition) at 1uM” value was 24.2%.
For `Cc1cc(C)cc(NC(=O)Cn2nnc(C(=O)NCc3ccccc3Cl)c2N)c1`, the “hERG current change (%, negative = inhibition) at 1uM” value was 13.6%.
In the case of `O=C(NC1CCCCC1)c1ccc(NS(=O)(=O)c2cccc3cccnc23)cc1`, the “hERG current change (%, negative = inhibition) at 1uM” value is reported as 12.5%.
For `O=C(NC1CC2CCC(C1)N2Cc1ccccc1)c1cccc(F)c1` (centres unmarked), the “hERG current change (%, negative = inhibition) at 1uM” value was -17.5%.
With `Cc1cccc(CN2C3=NCCCN3c3ccccc32)c1.Cl` the “hERG current change (%, negative = inhibition) at 1uM” value was -16.9%.
For `CN(Cc1ccccc1)C(=O)c1nn2cccnc2c1Cl`, the “hERG current change (%, negative = inhibition) at 1uM” value was 13.2%.
`Cc1ccc(-c2nn(-c3ccccc3)cc2/C=N/n2c(-c3cccs3)n[nH]c2=S)cc1` was tested, and the “hERG current change (%, negative = inhibition) at 1uM” value was 15%.
For `CCOc1cccc(/C=N/N2C(C)CCCC2C)c1O` (centres unmarked), the “hERG current change (%, negative = inhibition) at 1uM” value was 2.07%.
In the case of `CC(=O)Nc1ccc(NC(=O)CSc2nccn2Cc2ccccc2)cc1`, the “hERG current change (%, negative = inhibition) at 1uM” value is reported as 10.5%.
For `Cn1c(SCC(=O)NCCN2C(=O)CSC2=O)nc2ccccc2c1=O`, the “hERG current change (%, negative = inhibition) at 1uM” value was 7.27%.
With `Br.CCCCn1c(=N)n(CCOc2ccc(C)cc2)c2ccccc21` the “hERG current change (%, negative = inhibition) at 1uM” value was -59.6%.
`CC1=CC(=O)C=C(C)C1=NOc1ccc([N+](=O)[O-])cc1` was tested, and the “hERG current change (%, negative = inhibition) at 1uM” value was -11.7%.
In the case of `CCOc1ccc(CN(C)CCc2ccccn2)cc1.O=C(O)C(=O)O`, the “hERG current change (%, negative = inhibition) at 1uM” value is reported as -58.8%.
With `COc1ccc(S(=O)(=O)NCCC(C)C)cc1C` the “hERG current change (%, negative = inhibition) at 1uM” value was 4.62%.
`CN1CCN(CC(O)COc2ccc(Cl)cc2)CC1.Cl` (centres unmarked) was tested, and the “hERG current change (%, negative = inhibition) at 1uM” value was -5.93%.
In the case of `O=C(CN1CCN(c2ccc(Cl)cc2)CC1)Nc1ccc(F)cc1`, the “hERG current change (%, negative = inhibition) at 1uM” value is reported as -28.1%.
With `c1ccc(CNc2c3ccccc3nc3ccccc23)cc1` the “hERG current change (%, negative = inhibition) at 1uM” value was -74.5%.
In the case of `COc1cc2c(=O)n(CCC(=O)NCC3CCCO3)c(=O)n(CC(=O)Nc3ccc(C)c(C)c3)c2cc1OC` (centres unmarked), the “hERG current change (%, negative = inhibition) at 1uM” value is reported as 11.6%.
`CCOc1ccccc1N1CCN(C(=O)c2cc(-c3cc(OC)ccc3OC)nc3ccccc23)CC1` was tested, and the “hERG current change (%, negative = inhibition) at 1uM” value was 8.96%.
`CCOc1cc(C2/C(=C(/O)c3ccc(OC(C)C)cc3)C(=O)C(=O)N2CCCOC)ccc1O` (centres unmarked) was tested, and the “hERG current change (%, negative = inhibition) at 1uM” value was 21.3%.
In the case of `Cc1cc2oc(=O)cc(CN3CCN(Cc4ccccc4)CC3)c2cc1Cl`, the “hERG current change (%, negative = inhibition) at 1uM” value is reported as 0.748%.
For `CCOC(=O)c1[nH]c2ccc(OC)cc2c1NC(=O)OC`, the “hERG current change (%, negative = inhibition) at 1uM” value was 9.33%.
With `CC(c1ccncn1)N(C)C(=O)c1ccc2oc(Cc3ccccc3)nc2c1` (centres unmarked) the “hERG current change (%, negative = inhibition) at 1uM” value was 9.8%.
`CCOc1ccccc1CN1CCN(Cc2nc3ccccc3s2)CC1CCO` (centres unmarked) was tested, and the “hERG current change (%, negative = inhibition) at 1uM” value was -67.7%.
For `O=C(CCc1ccccc1)Nc1ccc2ccccc2n1`, the “hERG current change (%, negative = inhibition) at 1uM” value was -2.39%.
For `COc1ccc(-c2cc3ccccc3n2CC(O)CN2CCOCC2)cc1` (centres unmarked), the “hERG current change (%, negative = inhibition) at 1uM” value was 2.37%.
